{"source": "PubChem BioAssay AID588674", "about": "(Broad Institute, 2011)", "note": "About 1,800 (0.5%) of roughly 360,000 compounds were called active. The sample holds actives, similar compounds and a random draw of the others, so the mix is not that of the screen. A number with no mark means an inactive call.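 How the source made its calls: active means mean inhibition of at least 75% with every replicate also reaching 75%; inconclusive means mean inhibition at least 75% but some replicate below; inactive means mean inhibition below 75%.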"}
{"assay": "Shn3 3'UTR reporter decrease in osteoblasts – cell-based, Clone20 osteoblasts, firefly luciferase, set 2, Schnurri-3 inhibitor project, primary screen (AID 588674);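 further: 0% = median of neutral control wells and 100% = pilot-screen positive control compound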", "settings": "Clone20 osteoblast Shn3 3'UTR firefly luciferase, 24 h; at 12.5 µM; hits give high values"}
{"smiles": "CCOc1ccc(-n2c(SCC(=O)Nc3cc(C(=O)O)ccc3Cl)nc3ccccc3c2=O)cc1", "inhibition": "-1.51%"}
{"smiles": "O=c1c2ccccc2ncn1/N=C/c1ccccc1", "inhibition": "-28%"}
{"smiles": "O=C(C=CC(=O)Nc1ccc(F)cc1F)Nc1ccc(F)cc1F", "inhibition": "12.7%"}
{"smiles": "O=C1C(Cl)=C(Oc2ccccc2)C(=O)c2ccccc21", "inhibition": "96.1% (active)"}
{"smiles": "Cn1c(=O)c2c(nc(OCc3cccnc3)n2Cc2ccccc2)n(C)c1=O", "inhibition": "30%"}
{"smiles": "N#Cc1ccc(S(=O)(=O)NCC(=O)OCC(=O)NCCc2ccccc2)cc1", "inhibition": "1.43%"}
{"smiles": "O=C(COc1ccc(-n2cnnn2)cc1)Nc1ccccc1Cl", "inhibition": "1.66%"}
{"smiles": "Cc1ccccc1C(=O)NC(=S)Nc1ccc(N2CCN(C(=O)c3ccccc3)CC2)cc1", "inhibition": "88.5% (active)"}
{"smiles": "CCS(=O)(=O)Nc1ccc(C(=O)NCCSc2ccccc2)cc1", "inhibition": "-6.43%"}
{"smiles": "O=C(NCCCN1CCCCC1)C1CCCN(c2ncnc3c2nc2n3CCCCC2)C1", "note": "(stereo unspecified)", "inhibition": "2.4%"}
{"smiles": "Cn1c(SCC(=O)N2CCOCC2)nnc1-c1ccc2ncccc2c1", "inhibition": "-2.77%"}
{"smiles": "FC(F)(F)c1cccc(-c2nc(COc3ccc(Cl)cc3Cl)no2)c1", "inhibition": "6.45%"}
{"smiles": "CC(=O)N1CCCc2cc(S(=O)(=O)N3CCCC(C(=O)N4CCN(c5cccc(Cl)c5)CC4)C3)ccc21", "note": "(stereo unspecified)", "inhibition": "93% (active)"}
{"smiles": "Cc1cc(=O)oc2cc(OCC(=O)N3CCN(c4ccc(F)cc4)CC3)c(Cl)cc12", "inhibition": "4.64%"}
{"smiles": "CC(C)C[C@H]1CNC(=S)N1C[C@H]1CCCN1C[C@H](Cc1ccc(O)cc1)N1C[C@H](Cc2ccc(O)cc2)N(CC2CCCCC2)C1=S", "inhibition": "9.03%"}
{"smiles": "Cn1c(=O)c2c(SCC(=O)NCC3CCCO3)nc(CC(C)(C)C)nc2n(C)c1=O", "note": "(stereo unspecified)", "inhibition": "-3.55%"}
{"smiles": "COc1ccc(CCNC(=O)C(=O)NCC2CCNCC2)cc1OC", "inhibition": "-3.81%"}
{"smiles": "Cc1cc(C)c(S(=O)(=O)N2CCCC2CNC(=O)c2ccc3c(c2)OCO3)c(C)c1", "note": "(stereo unspecified)", "inhibition": "7.24%"}
{"smiles": "Cc1ccc(-n2c(SCC(=O)N/N=C/C=C/c3ccccc3[N+](=O)[O-])nc3ccccc3c2=O)cc1", "inhibition": "1.32%"}
{"smiles": "NS(=O)(=O)c1ccc(CNC(=S)NC(=O)c2ccco2)cc1", "inhibition": "93.5% (active)"}
{"smiles": "Cc1sc2ncnc(SCC(=O)NC3CCS(=O)(=O)C3)c2c1C", "note": "(stereo unspecified)", "inhibition": "-6.98%"}
{"smiles": "Cc1noc(COc2ccccc2OCc2onc(C)c2Cl)c1Cl", "inhibition": "9.9%"}
{"smiles": "COc1cccc(/C=N/Nc2cc(C)nc(-c3ccccc3O)n2)c1O", "inhibition": "86.9% (active)"}
{"smiles": "Cc1ccc(COc2ccc(C(=O)NN)cc2)cc1", "inhibition": "-0.097%"}
{"smiles": "COC(=O)Cc1ccc(OC2(C)CCN(Cc3ccc4c(c3)OCCO4)C2)cc1", "note": "(stereo unspecified)", "inhibition": "-22.2%"}
{"smiles": "CC(C)(C)c1ccc(/C=C2\\Oc3c(ccc(O)c3CN3CCN(CCO)CC3)C2=O)cc1", "inhibition": "7.57%"}
{"smiles": "O=C(O)C(=Cc1ccc([N+](=O)[O-])cc1)CCc1ccccc1", "inhibition": "-2.04%"}
{"smiles": "COc1ccc(NC(=O)C2Cc3c(-c4ccc5c(c4)OCO5)ccnc3O2)cn1", "note": "(stereo unspecified)", "inhibition": "15.8%"}
{"smiles": "COc1ccc(CCNc2cc(N3CCN(C(=O)c4ccccc4OC)CC3)ccc2[N+](=O)[O-])cc1OC", "inhibition": "88.7% (active)"}
{"smiles": "CC(CCc1ccccc1)NC(=O)COC(=O)c1ccc(F)cc1", "note": "(stereo unspecified)", "inhibition": "-0.45%"}
{"smiles": "COC(=O)Cc1ccc(OC(=O)C2CCN(S(=O)(=O)c3ccc(OC)c(OC)c3)CC2)cc1", "inhibition": "-15.3%"}
{"smiles": "Cc1cc(=O)[nH]c(N/N=C/c2c(C)nn(-c3ccccc3Cl)c2Cl)n1", "inhibition": "14.6%"}
{"smiles": "Oc1ccc2ccccc2c1N=Nc1nccs1", "inhibition": "93.2% (active)"}
{"smiles": "O=C(Nc1nnc(-c2ccc(F)cc2)s1)c1c(F)cccc1Cl", "inhibition": "-31.5%"}
{"smiles": "C=CCC(CC=C)(C(N)=O)c1ccccc1", "inhibition": "1.2%"}
{"smiles": "CCNc1nc(NCC)nc(N(C)n2cnnc2)n1", "inhibition": "4.63%"}
{"smiles": "NC(=O)C1CCN(Cc2nc3c(Br)cc(Br)cc3c(=O)[nH]2)CC1", "inhibition": "9.29%"}
{"smiles": "CC(=O)N1CCOc2ccc(S(=O)(=O)N3CCN(c4cccc(C(F)(F)F)c4)CC3)cc21", "inhibition": "40.6%"}
{"smiles": "CC(=O)c1ccccc1NC(=O)CC1(CC(=O)O)CCCCC1", "inhibition": "-24.1%"}
{"smiles": "Cc1cccc(C(=O)Nc2nnc(S(=O)(=O)N3CCCCCC3)s2)c1", "inhibition": "-6.34%"}
{"smiles": "CC1=CC(=O)C=CC1(C)C(Cl)(Cl)Cl", "note": "(stereo unspecified)", "inhibition": "9.05%"}
{"smiles": "COc1ccc(CNc2nccs2)cc1", "inhibition": "-11%"}
{"smiles": "COc1ccc(NC(=O)CCCOc2ccc(C(C)=O)cc2)cc1S(=O)(=O)N1CCCCC1", "inhibition": "42.4%"}
{"smiles": "CC1(C)CC(=O)C=C(c2cccc3c2Oc2ccccc2S3)C1", "inhibition": "22.5%"}
{"smiles": "COc1ccc(SCc2noc(C(=O)NCC3CCCO3)c2C(=O)O)cc1", "note": "(stereo unspecified)", "inhibition": "5.13%"}
{"smiles": "CCOc1ccc(C(CCc2ccccc2)NC(=O)c2ccc(OC)c(OC)c2)cc1OCC", "note": "(stereo unspecified)", "inhibition": "20%"}
{"smiles": "Cc1nn(Cc2ccccc2Cl)c(C)c1NC(=O)Cn1nc([N+](=O)[O-])c(Cl)c1C", "inhibition": "3.56%"}
{"smiles": "Cn1cccc1Cc1nnc(SCC(=O)NCCc2ccccc2)n1-c1ccc(F)cc1", "inhibition": "87.9% (active)"}
{"smiles": "COC(c1ccccc1)(c1ccccc1)C(Oc1nc(C)cc(C)n1)C(=O)O", "note": "(stereo unspecified)", "inhibition": "5.7%"}
{"smiles": "O=C(CN1CCN(C(=O)C2CCCO2)CC1)Nc1c(Cl)cccc1Cl", "note": "(stereo unspecified)", "inhibition": "1.7%"}
{"smiles": "COc1ccc(NC(=O)/C(Cl)=C(/Cl)S(=O)Cc2ccc(C)cc2)cn1", "note": "(stereo unspecified)", "inhibition": "96.6% (active)"}
{"smiles": "COc1ccc(NC(=O)CN2C(=O)NC(C)(c3ccccc3)C2=O)cn1", "note": "(stereo unspecified)", "inhibition": "-47.7%"}
{"smiles": "CC(C)(CNC(=O)c1ccc(Cl)c(S(=O)(=O)N2CCc3ccccc3C2)c1)N1CCOCC1", "inhibition": "82.5% (active)"}
{"smiles": "CCOC(=O)c1c(C)[nH]c2c1-c1ccccc1C(=O)C2=O", "inhibition": "95.4% (active)"}
{"smiles": "CCCN(CC(=O)Nc1ccccc1OC)C(=O)CCC(=O)c1ccc(F)cc1", "inhibition": "8.98%"}
{"smiles": "Cc1ccc(NC(=O)c2sccc2C)cc1[N+](=O)[O-]", "inhibition": "-83.1%"}
{"smiles": "COc1c(C=O)c(CCN(C)C(=O)c2ccc(F)cc2)cc2c1OCO2", "inhibition": "-0.0815%"}
{"smiles": "Nc1ncnc2c1ncn2[C@@H]1O[C@H](C(=O)NCC(F)(F)F)[C@@H](O)[C@H]1O", "inhibition": "2.47%"}
{"smiles": "CNc1nc(SC)nc(N(C#N)CC(=O)OC)n1", "inhibition": "-9.64%"}
{"smiles": "Fc1ccc2[nH]c3c(N4CCSCC4)ncnc3c2c1", "inhibition": "89.7% (active)"}
{"smiles": "CCc1nnc(NC(=O)CCN(c2ccc(C)cc2)S(=O)(=O)c2ccccc2)s1", "inhibition": "-20.5%"}
{"smiles": "O=C(CSc1ncnc2c1nnn2Cc1ccc(F)cc1)NC1CCCC1", "inhibition": "-2.06%"}
{"smiles": "CCOC(=O)/C(=C\\c1ccc([N+](=O)[O-])cc1)C(=O)c1cc(C(C)=O)c(Nc2ccccc2)s1", "inhibition": "97.8% (active)"}
{"smiles": "O=C(COC(=O)c1ccccc1SCC(=O)N1CCCC1)Nc1ccccc1OC(F)F", "inhibition": "-12.8%"}
{"smiles": "C/C(=N/NC(=O)c1ccn(C)n1)c1ccncc1", "inhibition": "-3.15%"}
{"smiles": "O=C(NCC1CCCCC1)c1cc(S(=O)(=O)N2CCCCC2)ccc1N1CCOCC1", "inhibition": "-9.53%"}
{"smiles": "O=C(NC1=NCCS1)c1ccc(Cl)s1", "inhibition": "-84.7%"}
{"smiles": "O=c1c2ccccc2nc2n1C(CSCc1ccccc1)CS2", "note": "(stereo unspecified)", "inhibition": "76.2%"}
{"smiles": "COc1ccc(OC)c(Nc2nc(-c3ccc(O)c(O)c3)cs2)c1", "inhibition": "97.4% (active)"}
{"smiles": "Cc1cccc(C)c1NC(=O)CN1CCN(c2ccc(F)cc2)CC1", "inhibition": "-13.2%"}
{"smiles": "C=CCOc1ccccc1NC(=O)CN1C(=O)CNC1=O", "inhibition": "-14.9%"}
{"smiles": "Cc1ccsc1C(=O)N[C@@H](C)c1nnc2ccccn12", "inhibition": "1.01%"}
{"smiles": "CC(=O)Nc1ccc(N2C(=O)CCC2=O)cc1C", "inhibition": "-1.51%"}
{"smiles": "C=C1C(=O)[C@]23C[C@H]1CCC2[C@@]1(C)C(C[C@@H]3O)[C@](C)(C(=O)O)CC[C@@H]1O", "note": "(stereo partly specified)", "inhibition": "29.4%"}
{"smiles": "CCOC(=O)c1c(C)[nH]c(C(=O)OCC(=O)c2ccc(OC)cc2OC)c1C", "inhibition": "-19.1%"}
{"smiles": "CC(=O)/C(=N\\Nc1ccc(Cl)cc1Cl)Sc1cccc2cccnc12", "inhibition": "93% (active)"}
{"smiles": "NC(=O)CSc1nnc(NC(=O)c2ccc(Br)o2)s1", "inhibition": "-19.4%"}
{"smiles": "Cc1ccc(-c2nn(-c3ccc(F)cc3)cc2C(=O)NCC(c2cccs2)N2CCOCC2)cc1", "note": "(stereo unspecified)", "inhibition": "13.6%"}
{"smiles": "CC1CC(NC(=S)N(C)C)CC(C)(C)C1", "note": "(stereo unspecified)", "inhibition": "-11.6%"}
{"smiles": "Cc1ccc(C)c(N2CCN(C(=O)CCCn3c(=O)c4cccn4c4cccnc43)CC2)c1", "inhibition": "8.64%"}
{"smiles": "NC(c1csc(NC(=O)Nc2cccc(C(F)(F)F)c2)n1)C1CCCCC1", "note": "(stereo unspecified)", "inhibition": "92% (active)"}
{"smiles": "O=C(Nc1ccc(Cl)c(C(F)(F)F)c1)C1Cc2c(-c3ccccc3Oc3ccccc3)ccnc2O1", "note": "(stereo unspecified)", "inhibition": "17.7%"}
{"smiles": "CN(CCO)S(=O)(=O)c1ccc2c(c1)C(=O)c1cc(S(=O)(=O)N(C)CCO)ccc1-2", "inhibition": "16.6%"}
{"smiles": "CC1(C)C2CCC1(C)C(OC(=O)c1ccc(O)cc1)C2", "note": "(stereo unspecified)", "inhibition": "21.8%"}
{"smiles": "CNC(=O)c1cccc2nc3ccccc3nc12", "inhibition": "-0.196%"}
{"smiles": "CCOC(=O)c1cnc(-n2nc(C)cc2C)nc1NNc1cc(C)nc(-c2ccccc2)n1", "inhibition": "92.1% (active)"}
{"smiles": "COc1ccccc1N1CCN(C(=O)C2Cc3ccccc3CN2C(=O)c2ccco2)CC1", "note": "(stereo unspecified)", "inhibition": "-11.8%"}
{"smiles": "Cc1cccc(NC(=O)CCN2CC(C)CC(C)C2)c1", "note": "(stereo unspecified)", "inhibition": "15.6%"}
{"smiles": "CC1(C)OC(=O)N2CCc3ccccc3C21C", "note": "(stereo unspecified)", "inhibition": "-7.85%"}
{"smiles": "CC(=O)Nc1ccc(C=CC(=O)c2ccc([N+](=O)[O-])cc2)cc1", "inhibition": "9.91%"}
{"smiles": "CN(C)S(=O)(=O)c1cccc(NC(=O)COC(=O)C2(c3ccccc3F)CCCC2)c1", "inhibition": "12.1%"}
